Most compounds without a hit are left out; they make up all but 11% or so of the library.
PNC assembly inh: perinucleolar compartment assembly inhibition | 140,000 tested, 3.1% active | activity change (PNC), negative = inhibition, % at 10 µM | AID 2417 | PC3M PTB-GFP, PNC prevalence imaging, 16 h; hits give low values;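 active = readout at or below -70, meaning at least 70% loss of cells showing the perinucleolar compartment, a nuclear body marking cancer cells; inconclusive = readout between -30 and a set limit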
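Compounds are pinned in duplicate onto adhered PC3M cells stably expressing GFP-tagged PTB and incubated 16 h at 37 C. Cells are then fixed, nuclei stained with Hoechst, and PNC-positive cells counted.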
HPGD block: HPGD (human) dehydrogenase inhibition | 150,000 tested, 4.3% active | P15428 | AID 894 | Potency, µM, actives largely listed as inhibitors | purified HPGD, NADH fluorescence kinetic, PGE2 substrate
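NADH formation kinetics: reaction with 30 uM PGE2 and 1 mM NAD+ (final), 20 nM enzyme, Tris-HCl pH 8 with Tween 20, after 15 min compound preincubation at room temperature. Fluorescence change, last versus first of five reads.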
ALDH1A1 inh: ALDH1A1 (human) enzyme inhibition; Purified ALDH1A1, NADH fluorescence, propionaldehyde substrate; AID 1030; P00352; Potency, µM (titrated, usually from 75.3 µM), most hits filed as inhibitors; 220,000 tested, 7.3% active
Target sequence (P00352 whole entry, looked up): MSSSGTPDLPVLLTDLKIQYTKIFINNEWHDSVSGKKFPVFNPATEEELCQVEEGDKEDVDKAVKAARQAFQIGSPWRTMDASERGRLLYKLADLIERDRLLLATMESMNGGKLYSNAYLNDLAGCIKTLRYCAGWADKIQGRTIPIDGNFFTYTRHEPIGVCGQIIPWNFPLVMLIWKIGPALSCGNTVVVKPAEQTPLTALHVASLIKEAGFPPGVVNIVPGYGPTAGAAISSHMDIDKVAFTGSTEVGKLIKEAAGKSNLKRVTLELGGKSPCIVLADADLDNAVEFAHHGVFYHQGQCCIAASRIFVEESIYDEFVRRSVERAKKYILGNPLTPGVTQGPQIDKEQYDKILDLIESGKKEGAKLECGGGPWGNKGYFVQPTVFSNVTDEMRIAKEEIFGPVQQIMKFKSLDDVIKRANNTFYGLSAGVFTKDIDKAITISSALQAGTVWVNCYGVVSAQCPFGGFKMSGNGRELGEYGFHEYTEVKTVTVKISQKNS
Numbers stand for hits; - = inactive; ? = inconclusive; . = not tested or not shown; [ ] = another dose, or the depositor's remark. Unless noted, calls follow the shape of the dose curve; as a rule, active = well fitted inhibition curve with a large enough effect (not every such curve was filed as active); inconclusive = small, poorly fitted or top-dose-only effect, or another doubt; inactive = no such curve, though single readings can be large or run the other way.

SMILES	PNC assembly inh	HPGD block	ALDH1A1 inh
CC1CCc2c(sc3nc(CN4CCOCC4)nc(NS(=O)(=O)c4cccc([N+](=O)[O-])c4)c23)C1 (stereo unspecified)	-	-	4.5µM
O=C(CSc1ccc(-c2ccco2)nn1)c1ccccc1	-	-	8.91µM
CCCCC(=O)OCC(=O)c1cc(C)n(-c2c(C)n(C)n(-c3ccccc3)c2=O)c1C	.	.	-
O=C(Oc1cccc(NC2=NS(=O)(=O)c3ccccc32)c1)c1cccnc1	.	.	-
Cc1nc(NS(=O)(=O)c2ccc(Br)cc2)c2c3c(sc2n1)CCC3	-	-	13µM
COC(=O)C(NS(=O)(=O)c1ccc(NC(C)=O)cc1)C(C)C (stereo unspecified)	-	-	-
Cc1ccc(C(C)C)cc1S(=O)(=O)NCc1cccnc1	-	-	20µM
CC1Cc2ccccc2N1C(=S)NC(=O)c1ccco1 (stereo unspecified)	.	.	22.4µM
COc1ccc(-c2[nH]ncc2CN(CCO)CC23CC4CC(CC(C4)C2)C3)c(OC)c1	.	.	-
CCOC(=O)c1[nH]c2c(c1-c1ccccc1)C(=O)CC(c1ccc(OCC)cc1)C2 (stereo unspecified)	?	-	-
Cn1c(CO)cnc1SCc1ccc([N+](=O)[O-])cc1	-	-	28µM
CCC(=O)Nc1nc2ccc(NC(C)=O)cc2s1	-	-	-
CCC(C(=O)OCC(=O)Nc1cc(C)ccc1OC)c1ccccc1 (stereo unspecified)	.	.	-
COc1cc(NC(=O)c2c(F)cccc2F)c(Cl)cc1Cl	.	.	-
Cc1ccccc1OCc1nnc(SCC(=O)Nc2ccc3nc(SCC(=O)Nc4ccccc4)sc3c2)n1C	?	-	12.6µM
O=C(Nc1ccccc1C(=O)O)c1ccc(NC(=O)c2ccc(Br)o2)cc1	-	17.8µM	?
Cn1c(NC(=O)c2ccccc2)c(-c2ccccn2)c(=O)c2ccccc21	-	-	-
CC(C)(C)OC(=O)NCCc1nnc(SCC(=O)Nc2cccc(Cl)c2)o1	-	-	-
O=C(NCc1ccco1)C1CCCN(S(=O)(=O)c2ccc(-n3cnnn3)cc2)C1 (stereo unspecified)	-	-	25.1µM
Cc1ccc(N(c2ncnc(N)c2[N+](=O)[O-])C2CCCCC2)cc1	?	-	-
CC(NC(=O)CN1CCN(c2ncccn2)CC1)c1ccc(F)cc1 (stereo unspecified)	?	-	-
O=C(COC(=O)CCCNC(=O)c1ccc(Cl)cc1)Nc1ccc(Br)cc1	?	-	-
CCNC(=S)NN(c1ccccc1)c1ccccc1	-	-	?
COC(=O)C(C)Sc1nc2c(c(=O)[nH]c(=O)n2C)n1CCC(C)C (stereo unspecified)	-	-	?
COc1ccc(C(=O)CSc2ccc(-c3ccccc3)nn2)cc1	?	?	7.94µM
SMILES	PNC assembly inh	HPGD block	ALDH1A1 inh
O=C(NCCC1=CCCCC1)C1CCN(S(=O)(=O)c2ccc(-n3cnnn3)cc2)CC1	-	-	?
COC(=O)c1ccc(C23CC4(C2)[C@H](CN(C)[C@@H]4c2ccccc2)C3c2ccc(Cl)nc2)cc1 (stereo partly specified)	.	-	-
Cc1ccc(NC(=O)CC2SC(=O)N(c3ccccc3)C2=O)cc1 (stereo unspecified)	-	-	10µM
C=CCOC(=O)NC(c1ccc(F)c(F)c1)C(C(C)=O)C(=O)OC (stereo unspecified)	.	-	-
Cn1c(SCC(=O)Nc2ccc(NC(=O)c3cccs3)cc2)nnc1-c1ccncc1	-	-	?
CCCCCCn1c(NCC)nc2c1c(=O)[nH]c(=O)n2C	-92.7	-	-
CCOC(=O)CN(C(=O)CSc1nnc2c(n1)[nH]c1ccc(F)cc12)c1ccccc1	-	-	-
NC(=O)c1sc2cc(C(F)(F)F)cnc2c1-c1cccs1	-	-	-
CCN(CC)C(=O)C(=O)N/N=C/c1ccc(Br)cc1	?	-	-
COc1cc2c(cc1OC)C1=C(C#N)CCC(=O)N1CC2	-100	?	-
Cc1cc(O)c(C(C)C)cc1N=C1CSC(=O)N1	-	32µM	13µM
CCCOc1ccccc1Nc1nnc(C)c(=O)[nH]1	-	-	-
Cn1c(=O)cc(OCCCC(=O)Nc2ccccn2)c2ccccc21	-	-	-
CCN(CC)S(=O)(=O)c1ccc(N(C)Cc2cccnc2)nc1	-	-	?
Cc1cccc(C)c1N1CCN(c2nc(N(C)C)oc(=O)c2C#N)CC1	-	?	-
CCOc1cccc(=O)c2c(C)oc(C)c12	-	-	-
CCOc1ccccc1N(C(=O)Cn1nnnc1-c1ccc(C)o1)C(CC)C(=O)NC(C)(C)C (stereo unspecified)	-	-	?
CCOc1ccc(C(=O)Nc2cc(-c3nc4ccccc4[nH]3)ccc2Cl)cc1[N+](=O)[O-]	-	?	-
CN(C)S(=O)(=O)c1cc(NC(=O)CN2CCCc3ccccc32)ccc1Cl	.	.	8.9µM
COC(=O)C(C)Sc1nc2c(c(=O)n(C)c(=O)n2C)n1CCC(C)C (stereo unspecified)	-	-	?
CCOC(=O)N1CCN(c2c(NCc3ccc(Cl)cc3)c(=O)c2=O)CC1	?	-	?
CCOc1ccccc1NC(=S)NCc1ccco1	-	-	28µM

High-throughput results from PubChem.
